# Bioassay records from PubChem BioAssay.
# Many of the other results were omitted from the sample, so hits are more common in it than they were.
# Tg IFNy HTS: blocks Toxoplasma gondii growth in the presence of IFN-gamma; Toxoplasma gondii growth in IFN-gamma-treated host cells; stronger effect = lower value; AID 1259416; hit rate 3.8% among 69,000; activity change, negative = inhibition, % (concentration not given with the values); in the data active means activity change below about -70%, passing the limit was not always enough;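 further: host cells are HeLa cells infected with Toxoplasma gondii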
# An asterisk follows results filed as active; ! = not active in a repeat.
SMILES,Tg IFNy HTS
Cn1c2c(ccc1=O)CC(NC(=O)C1CCOC1)CC2 (stereo not given),36
CN(CC(=O)NCC1CCCN(C)C1)Cc1ccccc1F (stereo not given),-3
N#Cc1cc2c(c3c1CCc1ccccc1-3)-c1ccccc1CC2,-80*
OC1(C(F)(F)F)CC(c2nccs2)=NN1 (stereo not given),-13
COc1cccc(CNC(=O)Cn2c(=O)cc(C(=O)N3CCc4ccccc4C3)c3ccccc32)c1,-9
CC(NC(=O)c1c(O)c2cccnc2n(-c2cccc(F)c2)c1=O)c1ccc(F)cc1 (stereo not given),50
COc1cc2cc(C)c(SCC(=O)N3CC(=O)Nc4ccccc43)nc2cc1OC,9
CCOC(=O)CC1(S(=O)(=O)c2ccc(F)cc2)CCN(Cc2ccccc2)CC1,-21
CCN(CC)S(=O)(=O)c1ccc2c(c1)N(Cc1nc(-c3ccccc3)oc1C)C(=O)CS2,-80*
Cc1cc(C)n(-c2cccc(CN(C)C(=O)Cc3ccccc3O)c2)n1,-9
c1ccc2c(c1)CCCc1cc(NCCN3CCOCC3)nnc1-2,17
Cc1noc(-c2ccc(Oc3ccc(CN4CCCC4)cc3F)nc2)n1,-9
CCn1cnc2c1C(C(=O)O)CN(c1ccc(C)nn1)C2 (stereo not given),61
Cc1ccnc(N2CC[C@@](C)(O)[C@@H](Cc3ccccc3)C2)n1,6
C=CCN1CC2CN(C(=O)c3csnn3)CCC2(c2ccccc2)C1 (stereo not given),-21
Fc1cnc(N2CC[C@@H]3C[C@H](c4ccncn4)O[C@H]3C2)nc1,-48
Cc1cc(C)cc(NC(=O)c2c(O)c3cccnc3n(-c3ccccc3)c2=O)c1,-2
Cc1ccc(C)c(N2C(=O)CN=C2Nc2ccc(F)cc2)c1,11
Cc1ccc(S(=O)(=O)N(C)C[C@H]2OCCCC[C@H](C)Oc3ccc(NC(=O)c4ccncc4)cc3C(=O)N([C@H](C)CO)C[C@@H]2C)cc1,-8
Cc1cc(Cl)ccc1NC(=O)Cn1ncc2c(N3CCCCCC3)ncnc21,168
CCN(C(=O)c1ccn(-c2ccc3ccccn23)n1)C(C)C,-4
COc1ccc(OC)c(NS(=O)(=O)c2cc3c4c(c2)CCC(=O)N4CCC3)c1,130
O=C(COCc1ccccc1)N1[C@H]2CCNC[C@@H]1CC2,5
CS(=O)(=O)N1CCC2(CC1)CC(NCc1cccs1)c1ccccc12 (stereo not given),-94*
COc1ccc(C(=O)NCCc2csc(-c3ccc(Cl)cc3)n2)cc1,-58
SMILES,Tg IFNy HTS
Cc1ccc(C)c(-c2[nH]ncc2CN(C)Cc2cnn(C)c2C)c1,-1
CN(C)CCNC(=O)c1cc(-c2cnc(-c3cccc(F)c3)nc2)cn1C,-95*
COc1ccc(C2(NC(=O)CC3NC(=O)c4cc(OC)ccc43)CCCCC2)cc1 (stereo not given),-5
Cc1nc(C2CCCN(S(C)(=O)=O)C2)sc1Br (stereo not given),39
Cc1ccc(C(=O)N2CCOCC3(CCC(CN(C)C)O3)C2)cn1 (stereo not given),129
Cc1ccc(S(=O)(=O)N(C)C[C@H]2Oc3cc(C#CC4CCCC4)ccc3S(=O)(=O)N([C@@H](C)CO)C[C@H]2C)cc1,-132*
CC1(C)CC(=O)c2cnc3nc(N)nn3c2C1,-12
O=C(Cn1ncc2c(N3CCCC3)ncnc21)Nc1ccc(F)c(Cl)c1,-45
CCN(CC)c1ncnc2c1cnn2CC(=O)NCc1ccc(C)cc1,-86*
O=S(=O)(Nc1ccc(Cl)cc1)c1ccc(Cl)s1,-1
C[C@@H]1CCCCO[C@@H](CN(C)Cc2ccc(Cl)c(Cl)c2)[C@H](C)CN([C@@H](C)CO)C(=O)c2cc(NS(=O)(=O)c3cccs3)ccc2O1,-44
Cc1ccc(S(=O)(=O)N(C)C[C@H]2Oc3cc(C#CC4CCCC4)ccc3S(=O)(=O)N([C@H](C)CO)C[C@H]2C)cc1,-64
COc1ccc(OS(=O)(=O)c2sc3ccc(Cl)cc3c2C)cc1,-104*
CCn1nnc2c1CCN(S(C)(=O)=O)C2COCc1cccnc1 (stereo not given),0
O=c1c2ccccc2oc2cc(O)ccc12,49
CS(=O)(=O)NCc1cn2c(n1)CN(C(=O)NC1CCCC1)CC2,305
Cc1nc(C2CCCCN2Cc2cc(Cl)c3c(c2)OCCCO3)ncc1C(=O)N(C)C (stereo not given),-56
COc1ccc(S(=O)(=O)Nc2ccc3c(c2)C(=O)N([C@H](C)CO)C[C@H](C)[C@@H](CN(C)Cc2ccc(C(F)(F)F)cc2)OCCCC[C@@H](C)O3)cc1,-91*
CCN(CC)c1ncnc2c1cnn2CC(=O)NCc1ccc(C)o1,42
C[C@H](CCC(=O)O)[C@H]1CC[C@H]2[C@@H]3[C@@H](O)C[C@@H]4C[C@H](O)CC[C@]4(C)[C@H]3CC[C@]12C,11
CC(C)=CCC/C(C)=C/COc1ccc2ccc(=O)oc2c1,19
O=C(c1ncoc1-c1ccccc1)N1CCOC(c2ccc(Cl)cc2)C1 (stereo not given),-40
Cc1nn(C)c(C)c1CNC(=O)c1cccc2[nH]cc(CN3CCCC3)c12,24
CCc1ccccc1S(=O)(=O)N1CCC(C(=O)NCCc2csc(-c3ccccc3)n2)CC1,-31
O=C1NC2(CCN(CCO)CC2)CC1c1ccccc1 (stereo not given),-4
SMILES,Tg IFNy HTS
CCCN1C(=O)CCc2cc(NC(=O)c3cc(SC)ccc3Cl)ccc21,11
CCCc1nc(N(C)Cc2nc3ccsc3c(=O)[nH]2)c2cnn(C)c2n1,34
Cc1ccc(S(=O)(=O)N(C)c2cncc(C(=O)N3CCC(Cc4ccccc4)CC3)c2)cc1,-96*
COc1ccc(C(=O)Nc2ccc(-c3nc(-c4ccc(C)cc4C)co3)cc2)cc1,18
Cc1ccc(S(=O)(=O)Nc2ccc(S(=O)(=O)Nc3nc(C)cc(C)n3)cc2)cc1,48
CC1(C)[C@@H](O)CC[C@]2(C)[C@H]3C(=O)C=C4[C@@H]5C[C@@](C)(C(=O)O)CC[C@]5(C)CC[C@@]4(C)[C@]3(C)CC[C@@H]12,10
OCC1(Cc2ccccc2)CCCN(c2ccc(-c3ccccc3)nn2)C1 (stereo not given),-27
CCN1CCN(CC2(O)CCCN(CCCc3ccccc3)C2=O)CC1 (stereo not given),0
COc1cccc(C(=O)N2CCc3c([nH]c4ccccc34)C2c2ccc(Cl)cc2)c1 (stereo not given),-99*
Fc1ccccc1CNc1nc(-c2nnc(-c3cccc(Cl)c3)o2)nc2ccccc12,-80*
CCc1cnc(N2[C@H](C#N)[C@@H](c3ccc(C#Cc4ccccc4F)cc3)[C@H]2CO)s1,-75*
COc1ccc(S(=O)(=O)N2CCC(c3nc(C(=O)N(C)C)c(C)o3)CC2)cc1,-5
CCOc1ccc(OCCSc2nc3ccccc3[nH]2)cc1,12
COCC#Cc1ccc2c(c1)O[C@H](CN(C)C(=O)C1CCOCC1)[C@H](C)CN([C@@H](C)CO)S2(=O)=O,51
Cc1cnc(N(C)CCCc2nccn2C)nc1N(C)C,0
O=C(Cn1ncc2c(N3CCCCCC3)ncnc21)Nc1ccc(OC(F)(F)F)cc1,-98*
CCNc1ncc(C(=O)N2CCCCC2CN2CCOCC2)cn1 (stereo not given),-2
Cc1nc(-c2ccccc2)sc1CCNS(=O)(=O)c1ccccc1,369
CN(CC(=O)N1CCC2(CCCO2)CC1)Cc1cccnc1,8
Cc1cc(C)n(CC2(CNC(=O)CN3CCCN(C)CC3)CC2)n1,-19
COc1ccc(N=C2SC(C(N)=O)CC(=O)N2Cc2ccccc2)cc1 (stereo not given),-46
O=S(=O)(c1cccc(F)c1)N1CCC2(CCCN(CC3CCOCC3)C2)C1 (stereo not given),-24
CCN(CC)c1ccc2c(C)c(CC(C)=O)c(=O)oc2c1,-98*
Clc1cccc(CSc2nc(NCCc3ccccc3)c3ccccc3n2)c1,-43
CC(c1cccc(-c2ncc(F)cn2)c1)N(C)C (stereo not given),-4
CN(C)CC1(O)CCN(C(=O)CCOc2ccccc2)C1 (stereo not given),3
Cc1cccc(-c2nnc(-c3nc(NC(C)c4ccccc4)c4ccccc4n3)o2)c1 (stereo not given),-94*
